Source: PubChem BioAssay (NCI)
Several values for one entry are separate records, joined by “and”; a condition that tells them apart may be missing. Equal entries are not always repeated. The panel holds about 83,000 compounds, 20% with a hit somewhere; the sample as a whole holds those more often.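 48-hour exposure, single concentration, 96-well plates; percent growth endpoint where 0 means no net growth. Active: below 10.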 Activity calls are given as the source filed them.

System: HL-60(TB) leukemia
Experiment: NCI-60 one-dose screen, 48 h (100 = growth as untreated, 0 = no growth, -100 = all killed)
Conditions: 10 µM unless noted

Structure (SMILES): CNC(=O)c1ccc(Nc2ncc(C(F)(F)F)c(NCc3nccnc3N(C)S(C)(=O)=O)n2)cc1
- growth: -32.1% (active)

Structure (SMILES): CCN1C(=O)N(CC)C2C1NN=c1s/c(=C\c3cccc([N+](=O)[O-])c3)c(=O)n12 (stereo not drawn)
- growth: -37.1% (active)

Structure (SMILES): N#Cc1c(-c2ccc(C(F)(F)F)cc2)cc(N2CC(O)C2)n2c1nc1ccccc12
- growth: 118% (inactive)

Structure (SMILES): CCCCCCCCCCCCCCCC[N+](C)(C)CCN(Cc1ccc(OC)cc1)c1ncccn1
- growth: -52.7% (active) and -2.88% (active)

Structure (SMILES): O=C(NC(Cc1cn(Cc2ccccc2)cn1)C(=O)O)OCC1c2ccccc2-c2ccccc21 (stereo not drawn)
- growth: 87.4% (inactive)

Structure (SMILES): Cc1ccc(Sc2nnc(/N=C3\C(=O)Nc4ccccc43)s2)cc1
- growth: 95.9% (inactive)

Structure (SMILES): CSc1nc(N)nc2c1ncn2C
- growth: 75.8% (inactive)

Structure (SMILES): Nc1n[nH]c2cccc(C#Cc3cccc(C(=O)Nc4cc(C(F)(F)F)cc(C(F)(F)F)c4)c3)c12
- growth: 39.7% (inactive)

Structure (SMILES): NCc1c(O)ccc2ccccc12
- growth: 102% (inactive)

Structure (SMILES): Cc1ccc(S(=O)(=O)NCCCNc2nccc(-c3c(-c4cccc(F)c4)nc4occn34)n2)cc1
- growth: 44.8% (inactive)

Structure (SMILES): COC(=O)CCC(=O)c1ccccc1
- growth: 94.7% (inactive)

Structure (SMILES): c1ncc2[nH]cnc2n1
- growth: 54.2% (inactive)

Structure (SMILES): CCN(CC)CCNC(=O)c1cn2ncnc(Oc3ccc(NC(=O)Nc4ccc(Cl)c(C(F)(F)F)c4)cc3)c2c1C
- growth: -40.8% (active)

Structure (SMILES): CN(C)CCCn1c2c(c3ncccc3c1=O)C(=O)c1ccccc1-2
- growth: 45.6% (inactive)

Structure (SMILES): COc1cccc(-c2nn(-c3ccccc3)cc2-c2ccnc(NCCCNC(=O)Nc3ccc(Cl)c(Cl)c3)c2)c1
- growth: 16.8% (inactive)

Structure (SMILES): CCN1CCN(c2cc(C)nc(N(CCCNc3ccnc4cc(Cl)ccc34)Cc3cccs3)n2)CC1
- growth: -50.3% (active)

Structure (SMILES): CCN(CC)CCCC(C)Nc1cnc(C(=O)Nc2cc(F)cc3cccnc23)cn1 (stereo not drawn)
- growth: 85.5% (inactive) and 5.69% (active)

Structure (SMILES): Cc1ccc(S(=O)(=O)Nc2ccc3cc([N+](=O)[O-])ccc3c2[N+](=O)[O-])cc1
- growth: 83.3% (inactive) and 31% (inactive)

Structure (SMILES): CN(C)CCCC1(c2ccc(F)cc2)OCc2cc(-c3cncc4ccccc34)ccc21 (stereo not drawn)
- growth: 10.7% (inactive)

Structure (SMILES): Cc1cc(OC(=O)c2ccc([N+](=O)[O-])cc2)nc2[nH]c(=O)sc12
- growth: 99.5% (inactive)

Structure (SMILES): O=C(Cn1ccc(=O)[nH]c1=O)c1ccc([N+](=O)[O-])o1
- growth: 87.1% (inactive)

Structure (SMILES): O=C1CC(=O)N(C(=O)c2nn(-c3ccc(Cl)cc3)cc2O)N1
- growth: 4.53% (active)

Structure (SMILES): Cc1ccc(S(=O)(=O)Nc2ccc(-c3cc(-c4cccc(F)c4)c(C#N)c(N)n3)cc2)cc1
- growth: -14.9% (active)

Structure (SMILES): CCNc1ncnc2[nH]ncc12
- growth: 95.7% (inactive)

Structure (SMILES): COc1ccc(-c2nocc2-c2cc(OC)c(OC)c(OC)c2)cc1
- growth: -14.7% (active)

Structure (SMILES): S=c1[nH]cccc1-c1nnc2n1Nc1nc3ccc(Cl)cc3cc1CS2
- growth: 104% (inactive)

Structure (SMILES): CC(=O)N1N=C(C2C(=O)N(C)C(=O)N(C)C2=O)CC1c1ccccc1C(=O)O (stereo not drawn)
- growth: 92.2% (inactive)

Structure (SMILES): O=S(=O)(NCCCNc1cc(-c2c(-c3cccc(O)c3)nc3sccn23)ccn1)c1cccc(Cl)c1
- growth: 17.7% (inactive)

Structure (SMILES): CC1(/C=N/NC(N)=S)NC(=O)NC1=O (stereo not drawn)
- growth: 86.8% (inactive)

Structure (SMILES): CC[N+](CC)(CC(=O)Nc1c(C)cccc1C)Cc1ccccc1
- growth: 79.6% (inactive) and 94.7% (inactive)

Structure (SMILES): O=C1/C(=C/c2cccc(O)c2)COc2ccc(O)cc21
- growth: 52.1% (inactive)

Structure (SMILES): CN1CCN(C(=O)OCc2ccc3c(Cl)cc(Cl)c(O)c3n2)CC1
- growth: -18.9% (active)

Structure (SMILES): COc1cc2c(cc1OC)N(CCO)C1=C(C(=O)OC1)C2c1ccc(Cl)c(Cl)c1 (stereo not drawn)
- growth: 93.4% (inactive)

Structure (SMILES): O=C1C(Cl)=C(NCc2ccco2)C(=O)c2ccccc21
- growth: 85% (inactive)

Structure (SMILES): Nc1ccc(-c2cc3c(Nc4ccc(OCc5cccc(F)c5)c(Cl)c4)ncnc3s2)cc1
- growth: 48.3% (inactive)

Structure (SMILES): COc1cc(OC)c2sc(-c3ccc(-n4cncc4-c4ccc(OC)c(OC)c4)cc3)nc2c1
- growth: 58.5% (inactive)

Structure (SMILES): CCCCOc1ccc(Nc2cc(Cl)ccc2C(=O)O)cn1
- growth: 87.2% (inactive) and 103% (inactive)

Structure (SMILES): Cn1ccnc1C(=O)C(=O)Nc1ccc(CC(=O)Nc2ccccc2)cc1
- growth: 107% (inactive)

Structure (SMILES): COc1cc(OC)cc(-c2n[nH]nc2-c2ccc3c(c2)OCO3)c1
- growth: 8.65% (active)

Structure (SMILES): O=C(Nc1nc2cc(C(=O)N3CCN(C(c4ccccc4)c4ccccc4)CC3)ccc2o1)c1ccc(NC2CCCCC2)c([N+](=O)[O-])c1
- growth: 82% (inactive)

Structure (SMILES): COC(C(=O)[C@@H](O)[C@@H](C)O)[C@@H]1Cc2cc3cc(O[C@H]4C[C@@H](O[C@H]5C[C@@H](O)[C@H](O)C(C)O5)[C@H](O)C(C)O4)c(C)c(O)c3c(O)c2C(=O)[C@H]1O[C@H]1C[C@@H](O[C@H]2C[C@@H](O[C@H]3C[C@@H](O)[C@H](OC)C(C)O3)[C@@H](O)C(C)O2)[C@H](O)C(C)O1 (stereo partly drawn)
- growth: -5.47% (active)

Structure (SMILES): COC(=O)/C=C1\S/C(=N\NS(=O)(=O)c2ccc(C)cc2)N(c2ccccc2)C1=O
- growth: 105% (inactive)

Structure (SMILES): CCN1C(=O)N(CC)C2Nn3c(s/c(=C4\C(=O)N(C)c5ccccc54)c3=O)=NC21 (stereo not drawn)
- growth: 21.1% (inactive)

Structure (SMILES): Cc1nc2nc(C(F)(F)F)[nH]c2nc1C
- growth: 98.8% (inactive)

Structure (SMILES): O=c1oc2ccc(Cl)cc2c(=O)n1-c1cc(C(F)(F)F)cc(C(F)(F)F)c1
- growth: -20.6% (active)

Structure (SMILES): COc1cc(/C=C/c2cc(/C=C/c3ccc(O)c(OC)c3)n(-c3c(Cl)cccc3Cl)c(=O)n2)ccc1O
- growth: 13.5% (inactive)

Structure (SMILES): O=C(OCc1ccccc1)c1ccccc1
- growth: 132% (inactive) and 98.4% (inactive)

Structure (SMILES): COC12C=C/C(=C(/C(=O)OCc3ccncc3)C(=O)CCCCCCCCC3(OC)C=C/C(=C(/C(=O)OCc4ccncc4)C(=O)CCCCCCCC1)O3)O2
- growth: -22.9% (active)

Structure (SMILES): C=C1CCC2C(C)(CO)C(O)CCC2(C)C1CC(NCc1ccccc1)C1=CCOC1=O (stereo not drawn)
- growth: 111% (inactive)

Structure (SMILES): Cc1ccc2oc(=O)cc(-c3nc4ccc([N+](=O)[O-])cc4[nH]3)c2c1
- growth: 53.1% (inactive)

Structure (SMILES): N#Cc1c(-c2ccccc2)cc(-c2ccccc2)n(CCCCCC(=O)Nc2ccccc2N)c1=O
- growth: 2.68% (active)

Structure (SMILES): COC(=O)[C@]12CC[C@@H](C(/C=C/c3cccnc3)=N/O)[C@@H]1[C@H]1CC[C@@H]3[C@@]4(C)CC(=C/c5cccnc5)/C(=N/O)C(C)(C)[C@@H]4CC[C@@]3(C)[C@]1(C)CC2
- growth: 2.86% (active)

Structure (SMILES): Cc1sc2nc3[nH]/c(=C\c4ccc(Cl)cc4)c(=O)n3c(=O)c2c1C
- growth: 92.8% (inactive)

Structure (SMILES): Cc1ccc(NC(=O)Nc2ccc(Nc3ncnc4sc5c(c34)CCOC5)cc2)cc1Cl
- growth: 108% (inactive)

Structure (SMILES): O=C1c2c(c3c4ccccc4[nH]c3c3ccc4ccccc4c23)C(=O)N1CCN1CCCCC1
- growth: 9.19% (active)

Structure (SMILES): NC(N)=Nc1nc2ccccc2o1
- growth: 124% (inactive)

Structure (SMILES): CN1C(=O)N(C)C2C1NN=c1s/c(=C\c3cccnc3)c(=O)n12 (stereo not drawn)
- growth: 82.7% (inactive)

Structure (SMILES): CCC1CCC(C)NC1 (stereo not drawn)
- growth: 99.4% (inactive)

Structure (SMILES): COc1ccc(Nc2cc(Cl)ccc2C(=O)O)cn1
- growth: 96.3% (inactive)

Structure (SMILES): CN(C)CCCOc1c(Br)cc(/C=C/C(=O)N(C)CCc2cc(Br)c(OCCCN(C)C)c(Br)c2)cc1Br
- growth: 81.9% (inactive)

Structure (SMILES): COc1ccc2nc(C)cc(Nc3ccc(Cl)cc3)c2c1
- growth: 95.6% (inactive)

Structure (SMILES): C#CCOc1ccc2ncnc(Nc3ccc(NC(=O)CCl)cc3)c2c1
- growth: -57.5% (active)

Structure (SMILES): O=c1c2cc(F)ccc2oc2c(NCCNCCO)nc3ccccc3c12
- growth: 70.5% (inactive)

Structure (SMILES): O=C1C=CC(=O)N1c1cccc(N2C(=O)C=CC2=O)c1
- growth: 97.9% (inactive)

Structure (SMILES): Nc1c(C(=O)Nc2ccccc2)sc2nc3c(cc12)CCCCC3
- growth: 10.4% (inactive)

Structure (SMILES): O=[N+]([O-])c1ccc(S(=O)(=O)N2CCN(C3=NS(=O)(=O)c4ccccc4N3c3ccccc3)CC2)cc1
- growth: 96.7% (inactive)

Structure (SMILES): COc1ccccc1/C=C/C(=O)/C=C/c1ccccc1O
- growth: -5.37% (active)

Structure (SMILES): N#CCCn1cnc2c(N)ncnc21
- growth: 98.6% (inactive)

Structure (SMILES): NN1C(=O)CSC1=S
- growth: 126% (inactive)

Structure (SMILES): OC(CC(c1ccccc1)c1cccc2ccccc12)(c1ccccc1)c1ccccc1 (stereo not drawn)
- growth: 99.1% (inactive) and 101% (inactive)

Structure (SMILES): Nc1ncnc2c1C(c1ccccc1)c1ccc3ccccc3c1O2 (stereo not drawn)
- growth: 82.4% (inactive)

Structure (SMILES): CN(C)c1ccc(Cc2ccc(N(C)C)cc2Cl)c(Cl)c1
- growth: 5.92% (active)

Structure (SMILES): O=C(O)/C=C(\c1nc2ccc([N+](=O)[O-])cc2[nH]1)c1cc(Cl)ccc1O
- growth: 10.8% (inactive)

Structure (SMILES): Cn1c(=O)[nH]c(=O)c2nc(CCC(=O)NCCC(=O)O)c(=O)[nH]c21
- growth: 101% (inactive)

Structure (SMILES): Nc1nc(N)c2[nH]cnc2n1
- growth: 87.5% (inactive)

Structure (SMILES): Cc1nc2ncccc2nc1Nc1ccc(S(=O)(=O)Nc2cncs2)cc1
- growth: 109% (inactive)

Structure (SMILES): c1ccc(Nc2ccc(Nc3nc(-c4ccccc4)nc4ccccc34)cc2)cc1
- growth: 87.1% (inactive)

Structure (SMILES): CC1=Nc2cnc(Nc3ccc(OCCN4CCCCC4)cc3)nc2Nc2ccccc21
- growth: 65.1% (inactive)

Structure (SMILES): COc1cc(C2CC(c3cccc(Br)c3)=NN2C(C)=O)cc(OC)c1OC (stereo not drawn)
- growth: 78.2% (inactive)

Structure (SMILES): O=C(CNS(=O)(=O)Cc1ccccc1)NNc1ccccc1
- growth: 18% (inactive)

Structure (SMILES): COC(=O)c1ccc2[nH]c(O)c(C(=Nc3ccc(N(C)C(=O)CN4CCN(C)CC4)cc3)c3ccc(C)cc3)c2c1
- growth: -55.7% (active)

Structure (SMILES): CC(=O)Nc1ccc(S(=O)(=O)Cl)cc1
- growth: 103% (inactive)

Structure (SMILES): Fc1cc(C2=NNC(c3ccc[nH]3)C2)ccc1-n1ccc(C(F)(F)F)n1 (stereo not drawn)
- growth: 55.3% (inactive)
